Source: PubChem BioAssay (NCI)
About 79,000 compounds went through this panel and 15% of them were active in at least one assay; those are over-represented in the sample as a whole. No stated cut-off is given here; in the data, active means growth inhibition above about 70%; inactive means the rest.

Tests used:
[1] = NCI Yeast Anticancer Drug Screen. Data for the rad50 strain (AID 155);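 further: 0% = growth of vehicle-only cultures of the same strain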; details: S. cerevisiae rad50 strain growth inhibition; at 50.0 µM; stronger effect = higher value
Outline: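 DNA repair mutant yeast, compound exposure, growth read-out; inhibition is taken relative to vehicle.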

[2] = NCI Yeast Anticancer Drug Screen. Data for the mec2-1 strain (AID 157); details: S. cerevisiae mec2-1 strain, at 50.0 µM, stronger effect = higher value
Outline: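 Yeast mec2-1 mutant treated with compound. Readout: growth inhibition vs vehicle controls.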

[3] = NCI Yeast Anticancer Drug Screen. Data for the sgs1 mgt1 strain (AID 161);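 further: 0% = growth of cultures given vehicle only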; details: S. cerevisiae sgs1 mgt1 strain, at 50.0 µM, stronger effect = higher value
Outline: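 Test agents were incubated with a DNA-repair-mutant yeast strain. Growth was then read and compared against vehicle-treated controls.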

[4] = NCI Yeast Anticancer Drug Screen. Data for the cln2 rad14 strain (AID 165);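 further: 0% = growth equal to vehicle treated cultures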; details: S. cerevisiae cln2 rad14 strain, at 50.0 µM, stronger effect = higher value
Outline: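 cln2 rad14 yeast strain; compound exposure; growth inhibition read vs vehicle controls.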

[5] = NCI Yeast Anticancer Drug Screen. Data for the bub3 strain (AID 167); details: S. cerevisiae bub3 mutant strain, at 50.0 µM, stronger effect = higher value
Outline: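 In this screen, a yeast mutant lacking normal mitotic checkpoint function is challenged with compound. Relative growth versus vehicle gives the inhibition value.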

[6] = NCI Yeast Anticancer Drug Screen. Data for the mlh1 rad18 strain (AID 175); details: S. cerevisiae mlh1 rad18 strain growth inhibition; at 50.0 µM; stronger effect = higher value
Outline: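 Yeast w/ defined DNA-repair lesions; compound exposure; growth vs vehicle controls → % inhibition.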

Measured: growth inhibition

C[N+]1(C)C2CC(O)CC1C1OC12 (stereo not given)
inactive: [1] -4.35% | [2] 5.15% | [3] 1.45% | [4] 2.85% | [5] -3.75% | [6] 4.45%

Cc1ccccc1NC(N)=S
inactive: [1] 27.6% | [2] 9.15% | [3] -8.2% | [4] 1.55% | [5] 5.4% | [6] 15.7%

CC1(C)OC2(C)CCC1C1C2N1C(=O)c1ccccc1 (stereo not given)
inactive: [1] 0.75% | [2] -9.75% | [3] 5.25% | [4] 4.95% | [5] 19.2% | [6] -6.2%

CCOC(=O)C(Cc1ccc(N(CCCl)CCCl)cc1)NC(=O)C(NC(C)=O)C(C)C (stereo not given)
inactive: [1] 36.9% | [2] 13.3% | [3] 33.2% | [4] 17.4% | [5] 29.7% | [6] 28.4%

CC(CO)[N+](=O)[O-] (stereo not given)
inactive: [1] 0.75% | [2] 1.15% | [3] -5.05% | [4] -15.2% | [5] 1.5% | [6] 1%

CN(C)CCN1C(=O)CN=C(c2ccccc2Cl)c2cc(Cl)ccc21
inactive: [1] 15.8% | [2] 12.2% | [3] 27% | [4] 2.75% | [5] 0.2% | [6] 27.6%

CC(=O)OC(c1ccccc1Cl)C(Cl)(Cl)Cl (stereo not given)
inactive: [1] -16.9% | [2] -9.35% | [3] -4.65% | [4] -39.9% | [5] -14.2% | [6] -5.55%

CN1CN(c2ccccc2)C2(CCN(CCCCCCF)CC2)C1=O
inactive: [1] -5.55% | [2] -15.9% | [3] -19.4% | [4] -0.15% | [5] -5.95% | [6] 16.4%

CN1C(=O)c2ccccc2NC(=O)C12O[C@@H]2c1ccccc1 (stereo not given in full)
inactive: [1] 0.05% | [2] -19.7% | [3] -4.95% | [4] 14.3% | [5] -9.7% | [6] -16.9%

CCN(CC)CCn1ccc2ccccc21
inactive: [1] -11.4% | [2] -18.4% | [3] -9.85% | [4] 17.3% | [5] -27.1% | [6] -5.95%

N#CCC(N)C(=O)O (stereo not given)
inactive: [1] 0.7% | [2] -11.1% | [3] -11.8% | [4] -34.4% | [5] -9.2% | [6] 8.65%

O=C(Sc1c[nH]c(=O)[nH]c1=O)c1ccc(N(CCCl)CCCl)cc1
inactive: [1] 29.6% | [2] -18.4% | [3] 19.9% | [4] -24.8% | [5] -6.3% | [6] -1.05%

O=[N+]([O-])c1ccc2c(c1)[O][Sn]([I])([I])[O]2
inactive: [1] -6% | [2] -3.95% | [3] 8.8% | [4] 6.7% | [5] 1.95% | [6] -3.9%

CN(C)C(=O)NC(O)C(Cl)(Cl)Cl (stereo not given)
inactive: [1] -20.4% | [2] -8.35% | [3] -5.45% | [4] -21.1% | [5] -4.25% | [6] 19.1%

O=[N+]([O-])c1cc(Br)c(O)c(Br)c1
inactive: [1] 12.2% | [2] 18.8% | [3] 5.15% | [4] -37.4% | [5] 6.75% | [6] 32.3%

CO[C@H]1C[C@H](O[C@H]2CC[C@@]3(C)[C@H](CC[C@@H]4[C@@H]3CC[C@]3(C)[C@@H](C5=CC(=O)OC5)CC[C@]43O)C2)O[C@H](C)[C@H]1O
inactive: [1] 33.2% | [2] 5.95% | [3] 17.8% | [4] 23.1% | [5] 14.6% | [6] -49%

NNC(=O)Nc1ccc([N+](=O)[O-])cc1[N+](=O)[O-]
inactive: [1] 63.8% | [2] 0% | [3] 34.7% | [4] 20.2% | [5] 38.4% | [6] 20.5%

CC(=O)CC(C)=O.CC(=O)CC(C)=O.[O]=[V]
inactive: [1] -60.2% | [2] -58% | [3] -57.8% | [4] -153% | [5] -54.6% | [6] -53.2%

N=P(c1ccccc1)(c1ccccc1)c1ccccc1.[Cr+6].[N-]=C=S.[N-]=C=S.[N-]=C=S.[N-]=C=S.[NH2-].[NH2-]
inactive: [1] 3.95% | [2] -2.55% | [3] -3.6% | [4] -3.35% | [5] -2.1% | [6] 0%

CSCCC(N)C(=O)O.[Pb] (stereo not given)
inactive: [1] -17.9% | [2] -10.3% | [3] 13.1% | [4] -40.4% | [5] -12.4% | [6] -20.2%
